Compound activity as filed in PubChem BioAssay.
SMARCA2 act: activators of SMARCA2 function; MG213 cells, MMTV-luciferase reporter, dexamethasone, overnight; AID 652017; activation, % at 9.1 µM; actives 1% (n = 370,000); in the data active means activation above about 7.8%
H9c2 protect: myocardial damage modulation in H9c2 cells. H9c2 cardiomyocytes, H2O2 injury protection, ATPLite, 2 h. protection from H2O2 cell death, % at 20 µM. actives 0.63% (n = 360,000). AID 588492;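 active means compounds giving at least 50% protection of heart cells from peroxide-induced death in the single-dose screen, raw or plate-pattern-corrected value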
FXN GAA850 act: activators of GAA850 frataxin (FXN) promoter. HEK293 lucGAA850 FXN promoter luciferase reporter, 24 h; percent of 10 µM SAHA response. activation, % at 6 µM. AID 540364. actives 0.56% (n = 360,000);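 active means activation above the average of all compounds screened plus 3 SD, cutoff fixed separately per campaign, cut at about 7.5% in these data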
Gli-Sufu block: antagonists of Gli-Sufu signaling. Sufu-KO-LIGHT fibroblasts, Gli luciferase reporter luminescence. inhibition, % at 5 µM. actives 0.74% (n = 340,000). AID 588413;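 active means inhibition above about 55%, limit read from the data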
GalR3 antag: blocks the human galanin receptor 3; O60755; HEK293 GalR3-CNG cAMP membrane potential fluorescence; galR3 body fused to GalR1 C-terminus; inhibition, % at 3 µM; actives 0.44% (n = 360,000); AID 651719;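 active means inhibition above the screen-wide average plus 3 SD, cut at about 13% in these data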;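 further: forskolin and galanin both at EC90 stimulate the cells; cAMP rise reported by CNG channel membrane potential dye signal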
Target sequence (O60755 1-299 limits assumed): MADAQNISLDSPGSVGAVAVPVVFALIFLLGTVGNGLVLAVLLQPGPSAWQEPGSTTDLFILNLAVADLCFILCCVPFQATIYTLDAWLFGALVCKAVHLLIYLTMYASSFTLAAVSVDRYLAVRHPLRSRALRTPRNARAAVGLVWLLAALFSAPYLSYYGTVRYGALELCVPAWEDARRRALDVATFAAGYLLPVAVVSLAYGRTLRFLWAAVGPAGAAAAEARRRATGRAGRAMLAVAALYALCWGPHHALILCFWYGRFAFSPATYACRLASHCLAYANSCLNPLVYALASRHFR
NR2F2 inh: blocks human COUP-TFII nuclear receptor. P24468. HEK293T NGFI-A luciferase reporter, luminescence. inhibition, % at 8.6 µM. actives 0.7% (n = 370,000). AID 686940;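 active means inhibition above a per-plate cutoff, mean inhibition of test wells between control levels plus 3 SD, cut at about 38% in these data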;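 further: cells cotransfected with COUP-TFII expression vector driving the NGFI-A reporter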
Target sequence (P24468 whole entry, looked up): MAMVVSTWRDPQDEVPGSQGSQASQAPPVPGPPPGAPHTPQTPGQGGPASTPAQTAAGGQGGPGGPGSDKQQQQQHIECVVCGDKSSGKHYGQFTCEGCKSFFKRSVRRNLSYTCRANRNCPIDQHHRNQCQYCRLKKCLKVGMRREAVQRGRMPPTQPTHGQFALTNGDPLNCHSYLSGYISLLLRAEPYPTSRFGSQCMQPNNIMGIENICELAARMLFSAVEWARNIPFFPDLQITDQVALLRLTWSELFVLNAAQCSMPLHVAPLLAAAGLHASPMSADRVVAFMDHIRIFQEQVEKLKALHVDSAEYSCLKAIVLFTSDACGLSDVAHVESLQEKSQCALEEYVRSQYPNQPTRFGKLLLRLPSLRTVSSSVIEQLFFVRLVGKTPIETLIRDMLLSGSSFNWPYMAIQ
Large screens that a line does not name were inactive. Sampled rows, rich in hits. Any-hit rate of the full collection: about 3.4%.

CC(C)(C)c1nn(-c2ccccc2)c2nc(Cl)c(C=O)cc12	none (no result: SMARCA2 act, GalR3 antag, NR2F2 inh)
CCN1C(=O)C(=CC=CN(C)c2ccccc2)SC1=S	none (no result: Gli-Sufu block)
CCCc1cc(N2CCN(C(=O)c3ccco3)CC2)n2c(nc3ccccc32)c1C#N	H9c2 protect 55
CC(=O)c1cc(-c2cccc(Cl)c2O)c(=O)n2c1CCC2	none (no result: H9c2 protect, FXN GAA850 act, Gli-Sufu block, GalR3 antag)
O=C(NCc1cccs1)C1CCCN(S(=O)(=O)c2ccccc2)C1 (stereo not drawn)	none (no result: H9c2 protect, FXN GAA850 act, Gli-Sufu block, GalR3 antag)
O=C(Nc1ccccc1)N1CCC(c2ccccc2)C1 (stereo not drawn)	SMARCA2 act 7.8
CCOC(=O)c1[nH]c2ccccc2c1NC(=O)CN1CCCCC1	none
COCCCNC(=O)C[C@H]1C[C@@]2(C(=O)OC)C(=C[C@H](COCc3ccccc3)O[C@@H]2C)N(Cc2ccc(Cl)cc2Cl)C1=O	none (no result: H9c2 protect, FXN GAA850 act, Gli-Sufu block, GalR3 antag)
O=C1c2ccccc2C(=O)N1/N=C/c1ccc(O)c(O)c1	H9c2 protect 62
Cn1c(=O)n(CCc2ccccc2)c(=O)c2c1nc1n2CCCN1Cc1ccccc1	H9c2 protect 116.5
Cc1cc(C)c(C)c(OCCCCN2CCCCC2)c1	SMARCA2 act 7.9
Cc1ccccc1C(=O)N/N=C/c1ccccn1	SMARCA2 act 10
CCOC(=O)[C@]12CCCCC/C=C\1N(CCc1ccc(Cl)cc1)C(=O)[C@H]2CC(=O)N1CCOCC1	none (no result: H9c2 protect, FXN GAA850 act, Gli-Sufu block, GalR3 antag)
Cc1c(C(=O)N2CCN(CCc3ccccn3)CC2)oc2ccc(Cl)cc12	none
COc1ccc2oc(C(=O)OCC(=O)Nc3cc(S(=O)(=O)N4CCOCC4)ccc3OC)c(C)c2c1	none
COc1ccc(N=Cc2cc(Cl)ccc2O)cc1Cl	H9c2 protect 72
COc1cc(C(=O)N/N=C/c2ccc(OC(=O)c3ccccc3Cl)c(OC)c2)ccc1O	H9c2 protect 65.8 (no result: SMARCA2 act, GalR3 antag, NR2F2 inh)
CN1CCCCC(NC(=O)CCCl)C1=O (stereo not drawn)	none (no result: H9c2 protect, FXN GAA850 act, Gli-Sufu block)
CCc1cc(C(=O)N/N=C/c2ccc(O)cc2O)c2ccccc2n1	H9c2 protect 53
CCOC(=O)N1CCC(NC(=O)C2=CCN(S(=O)(=O)c3ccc(OC)cc3)CC2)CC1	none
Cc1ccccc1CN1CCCCC(NC(=O)Nc2ccccc2-c2ccccc2)C1=O (stereo not drawn)	none (no result: H9c2 protect, FXN GAA850 act, Gli-Sufu block, GalR3 antag)
O=C(N/N=C\c1ccccn1)c1cccc(C(=O)N/N=C\c2ccccn2)n1	H9c2 protect 54
O=C(N/N=C/c1ccccc1OCc1ccccc1)c1cccs1	SMARCA2 act 7.9
CC(=O)N1CCN(c2cc(C)nc3nc(C)nn23)CC1	none (no result: H9c2 protect, FXN GAA850 act, Gli-Sufu block, GalR3 antag)
CC1Cc2ccccc2N1C(=O)CSc1nc2c(c(=O)n(C)c(=O)n2C)n1Cc1ccc(F)cc1 (stereo not drawn)	H9c2 protect 50
CC(NC(=O)COC(=O)C1CC2CCCC(C1)C2=O)c1ccccc1 (stereo not drawn)	none
Cc1cc(C(=O)N(C)Cc2ccc(Br)cc2)no1	none
CCN(CC)CCCNc1cc2n(c(=O)n1)CCc1cc(OC)c(OC)cc1-2	none
CCCCNS(=O)(=O)/C=C/c1cc2c(cc1CNC(=O)OC(C)(C)C)OCO2	none (no result: H9c2 protect, FXN GAA850 act, Gli-Sufu block, GalR3 antag)
O=C(COc1cccc2c1CCNC2=O)Nc1ccc(Cl)cc1	H9c2 protect 64
COC(=O)c1ccccc1NC(=O)c1ccc2nccnc2c1	H9c2 protect 64
C[C@H]1[C@@H](OC(=O)NCc2ccc(C(F)(F)F)cc2)CC[C@@]23CCCN2C(=O)CCC[C@@H]13	none (no result: SMARCA2 act, H9c2 protect, FXN GAA850 act, Gli-Sufu block, GalR3 antag)
COc1ccccc1NC(=O)COc1ccc(C(=O)OCC(=O)NC(C)(C)C)cc1OC	H9c2 protect 59
COc1ccc(C(=O)Nc2cccc(NC(=O)c3ccc(OC)c(OC)c3)n2)cc1OC	H9c2 protect 54
O=C(CSc1nccc(=O)[nH]1)NN(c1ccccc1)c1ccccc1	none
COc1cc(-c2nnc(-c3ccc(N4CCOCC4)cc3)o2)cc(OC)c1OC	H9c2 protect 53
CCCCN(CCCC)S(=O)(=O)c1ccc(C(=O)Nc2nnc(CSC)o2)cc1	H9c2 protect 50
O=C(Nc1cccc(S(=O)(=O)N2CCCCC2)c1)c1ccc(S(=O)(=O)C(F)F)cc1	none
Cc1oc2c(c1C(=O)NCc1cccnc1)C(=O)c1ccccc1C2=O	Gli-Sufu block 80 (no result: SMARCA2 act, H9c2 protect, FXN GAA850 act, GalR3 antag, NR2F2 inh)
COC(=O)c1ccc(N)c(N=CC2=C(O)CC(C)(C)CC2=O)c1	H9c2 protect 58.1
CC(OC(=O)Cc1n[nH]c(=O)c2ccccc12)C(=O)Nc1ccc(F)cc1Cl (stereo not drawn)	H9c2 protect 68.8
O=C(c1ccoc1)N1CCN(c2cc(-c3ccco3)nc3cc(-c4ccco4)nn23)CC1	none (no result: SMARCA2 act, H9c2 protect, FXN GAA850 act, Gli-Sufu block, GalR3 antag)
N/C(COc1ccc(Cl)cc1)=N\NS(=O)(=O)c1ccccc1	none
COc1ccccc1Nc1nc(N2CCOCC2)nc(N2CCOCC2)n1	none
C[C@H]1C2CC(OC(=O)NCCCc3ccccc3)C(C2)[C@H]2CCCCN21 (stereo partly drawn)	none (no result: H9c2 protect, FXN GAA850 act, Gli-Sufu block, GalR3 antag)
CC(OC(=O)Cc1n[nH]c(=O)c2ccccc12)C(=O)Nc1ccc(F)cc1 (stereo not drawn)	H9c2 protect 59.2
O=C(CSc1nnc(Cc2ccsc2)o1)c1ccccc1	SMARCA2 act 7.8
Cn1nccc1C(=O)OCC(=O)Nc1ccccc1Cl	none
Oc1ccccc1N=Nc1ccccc1O	Gli-Sufu block 87.2
NC(=O)c1ccc(NC(=O)COc2cccc3c2CCNC3=O)cc1	H9c2 protect 79
COc1ccccc1N1CCN(C(=O)CC(NC(=O)c2ccccc2Cl)c2ccccc2)CC1 (stereo not drawn)	none
COc1ccc(CNC(=O)C2CCC(=O)N(C3CCCCCC3)C2)c(OC)c1 (stereo not drawn)	none (no result: Gli-Sufu block)
CN(C(=O)c1ccc(NC(=O)Cc2cccc([N+](=O)[O-])c2)cc1)C1CCCC1	none
O=C(CNC(=O)C(c1ccccc1)c1ccccc1)N/N=C/c1ccc(O)cc1O	H9c2 protect 56
Cn1c(-c2ccc(Cl)cc2)cnc1N	H9c2 protect 69
CC(C)(C)c1nn(-c2ccccc2)c2[nH]c(=O)c(C=O)cc12	H9c2 protect 57
CCOC(=O)N1CCN(C(=O)CSCc2ccc(Cl)cc2)CC1	none
COC(=O)C1CN(CCO)CCS(=O)(=O)N1Cc1cn(Cc2cccc(Cl)c2)nn1 (stereo not drawn)	none (no result: H9c2 protect, FXN GAA850 act, Gli-Sufu block, GalR3 antag)
CC(=O)c1c(C)nc(-c2ccc(Cl)cc2)nc1N=CN(C)C	none
Cc1c(C2Nc3ccccc3C(=O)N2O)cnn1C (stereo not drawn)	H9c2 protect 52
O=C(c1ccco1)N1CCN=C1SCc1cccc(F)c1	none
CCn1c2c(c(=N)c3c1CCC3)CCC2	none
COc1ccc(-n2c(=S)[nH]c3cc(C(=O)Nc4cccc(C)c4)ccc3c2=O)cc1	none
O=C(O)c1ccccc1C(=O)c1ccc2c(c1)N(Cc1ccc(Cl)c(Cl)c1)C(=O)CO2	none
CCN(CC)c1ccc(/C=N/NC(=O)c2cccc(S(=O)(=O)Nc3ccccc3OC)c2)c(O)c1	Gli-Sufu block 83.6
COc1cc(C(=O)Nc2ccccc2C(=O)Nc2ccccn2)cc(OC)c1OC	H9c2 protect 60
N#C/C(=C\Nc1ccc2c(c1)OCCO2)c1nc2ccccc2[nH]1	H9c2 protect 82
